The whole screen tested about 310,000 compounds, of which about 14,000 (4.5%) showed an effect of 50% or more. The effect is printed as a negative number. This is one part of a sample in which strong results are shown more often than they occur.
molecular target: human ether-à-go-go-related gene (hERG) potassium channel (human, UniProt Q12809); experiment: primary screen, population patch clamp on CHO cells stably expressing hERG; higher = less effect of the substance
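Note: peak tail current of the secondary pulse compared with the same well before compound.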

Chain of human ether-à-go-go-related gene (hERG) potassium channel (Q12809 whole entry, looked up): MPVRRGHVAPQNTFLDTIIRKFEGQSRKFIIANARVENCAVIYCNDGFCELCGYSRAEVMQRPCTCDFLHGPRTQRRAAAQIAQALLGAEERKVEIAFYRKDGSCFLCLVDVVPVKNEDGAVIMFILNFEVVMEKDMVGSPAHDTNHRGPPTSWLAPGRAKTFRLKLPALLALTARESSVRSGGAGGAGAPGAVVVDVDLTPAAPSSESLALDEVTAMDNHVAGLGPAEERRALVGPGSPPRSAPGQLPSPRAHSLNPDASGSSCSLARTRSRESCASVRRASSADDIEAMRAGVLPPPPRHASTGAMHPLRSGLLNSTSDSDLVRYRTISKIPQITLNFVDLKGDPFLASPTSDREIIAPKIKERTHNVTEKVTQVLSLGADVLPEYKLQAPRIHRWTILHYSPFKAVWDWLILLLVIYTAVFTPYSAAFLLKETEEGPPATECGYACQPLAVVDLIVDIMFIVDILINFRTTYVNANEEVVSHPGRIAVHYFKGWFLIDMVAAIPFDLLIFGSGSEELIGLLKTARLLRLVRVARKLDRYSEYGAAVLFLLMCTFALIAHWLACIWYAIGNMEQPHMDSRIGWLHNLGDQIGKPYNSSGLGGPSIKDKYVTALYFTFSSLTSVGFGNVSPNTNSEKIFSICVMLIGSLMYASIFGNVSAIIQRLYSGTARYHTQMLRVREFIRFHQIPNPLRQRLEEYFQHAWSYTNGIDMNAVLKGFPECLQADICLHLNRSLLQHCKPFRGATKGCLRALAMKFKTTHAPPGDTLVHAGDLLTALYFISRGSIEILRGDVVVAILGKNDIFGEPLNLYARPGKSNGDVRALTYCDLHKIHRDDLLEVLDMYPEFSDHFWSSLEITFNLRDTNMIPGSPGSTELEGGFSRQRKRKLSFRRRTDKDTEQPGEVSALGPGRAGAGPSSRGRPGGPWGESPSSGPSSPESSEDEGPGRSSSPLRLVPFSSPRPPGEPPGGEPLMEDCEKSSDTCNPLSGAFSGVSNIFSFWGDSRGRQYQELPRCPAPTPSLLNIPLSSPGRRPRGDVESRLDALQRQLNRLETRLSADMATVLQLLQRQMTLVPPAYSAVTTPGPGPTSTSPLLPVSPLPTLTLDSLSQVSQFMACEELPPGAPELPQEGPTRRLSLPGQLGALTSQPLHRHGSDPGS

Structure (SMILES)	hERG current change (%, negative = inhibition) at 10uM
CN1CCN(CCCNC(=O)c2ccc(CS(=O)(=O)c3ccc(Br)cc3)o2)CC1	-10.3%
O=C(c1ccc(OC2CCN(Cc3ccccc3O)CC2)cc1)N1CCCCC1	3.29%
CCOCCCn1c(SCC(=O)NC2CCCC2)nc2ccccc2c1=O	-1.74%
Cc1ccccc1C(=O)OC1OC(=O)C(Cl)=C1N1CCOCC1 (centres unmarked)	-20.1%
O=C(Nc1ccc(CN2CCCCC2)cc1)c1ccc2c(c1)OCO2	-64.3%
Cc1ccc(C)c(NC(=O)CSc2nnc3n2CCCCC3)c1	11%
O=C(O)c1nn2c(c1Br)NC(c1ccccc1)CC2C(F)(F)F (centres unmarked)	12.2%
Cc1nnc(SCC(=O)N2CCCC2)n(N)c1=O	14.1%
CCN(CC)CCCNC(=O)c1cc(Nc2ccc(OC)cc2OC)nc2ccccc12	-36.1%
C/C(N)=C(/C#N)C(=O)COC(=O)C1CCC(C(C)(C)C)CC1 (centres unmarked)	-7.3%
CO/N=C/c1ccc(N2CCN(C(=O)c3cccc(C(F)(F)F)c3)CC2)c([N+](=O)[O-])c1	-43.5%
Cc1ccc(S(=O)(=O)N2CCCC(C(=O)N3CCN(c4ccccc4)CC3)C2)cc1 (centres unmarked)	-46.5%
Cc1ccc(C2CC(=O)C=C(NCc3ccccc3)C2)cc1 (centres unmarked)	-38.8%
Cc1ncc2c(c1OC(=O)c1ccc([N+](=O)[O-])cc1)COC(C)(C)OC2	-65.8%
CC(C)n1cc(CN2CCN(CCc3ccccc3)C(CCO)C2)cn1 (centres unmarked)	-53.4%
O=C(Cn1ncc2c([nH]c3ccccc32)c1=O)NCC1CCN(Cc2ccccc2F)CC1	-44.2%
Cc1cccc(-n2cc(CNCCN3CCOC3=O)c(-c3cccc(F)c3)n2)c1	-16.4%
COc1ccc(C(=O)Nc2nnc(S(=O)(=O)N(C)Cc3ccccc3)s2)cc1	7.21%
CNCc1ccccc1Sc1ccc(OC)c(OC)c1.O=C(O)/C=C\C(=O)O	-18.3%
COc1ccc(NC(=S)N2CCN(C/C=C/c3ccccc3)CC2)cc1	-24.1%
CCOC(=O)Cn1cc(C#N)c(=O)[nH]c1=O	-17.8%
CC(NC(=O)c1ccco1)c1ccc(-n2ccnc2)cc1 (centres unmarked)	-37%

Structure (SMILES)	hERG current change (%, negative = inhibition) at 10uM
COc1cc(CCCN2C(=O)C(=O)NC[C@@H]2CC2CCCCC2)cc(OC)c1OC	4%
COc1ccc2ccccc2c1CNC(C)CCc1ccccc1.O=C(O)C(=O)O (centres unmarked)	-77.8%
O=C(/C=C/c1ccc(O)cc1)c1ccc(O)cc1O	9.4%
COc1ccc(S(=O)(=O)N(C)c2ccc(C(=O)NCc3ccco3)cc2)cc1OC	-9.43%
CCCCCCNC(=O)CCc1nc2cccnc2n1Cc1ccc(OC)cc1	-63.6%
COc1ccc(S(=O)(=O)Nc2ccc(S(=O)(=O)Nc3nccs3)cc2)cc1	19.9%
Cc1nc(-c2ccccc2)sc1C(=O)CSc1ccc(F)cc1	-7.92%
Cc1csc(=O)n1CCC(=O)OCC(=O)c1ccc(Br)cc1	-18.4%
c1ccc(C2c3[nH]c4ccccc4c3CCN2Cc2cccn2-c2cccnc2)nc1 (centres unmarked)	-23.7%
O=C(NCC(=O)N1CCCCCC1)c1ccc(OC(F)F)cc1	-11.3%
COc1ccccc1N1CCN(CCCCOc2c(OC)cccc2OC)CC1.O=C(O)C(=O)O	-57.9%
CCn1c(O)c(N=NC(=O)CNC(=O)/C=C/c2ccco2)c2ccccc21	0.357%
Cc1ccc(S(=O)(=O)Cc2ccc(C(=O)N3CCc4ccccc4C3)o2)cc1	-62.2%
CC1CC(C)CN(CCC(=O)Nc2ccc3c(c2)CCC3)C1.Cl (centres unmarked)	-43.6%
Cc1oc(-c2cccc(C(F)(F)F)c2)nc1CN1CCOCC1	-3.32%
COC(=O)c1cc(CNC(=O)c2ccccc2Cl)ccc1OC	0.487%
O=C(NC1CCCc2ccccc21)c1ccccc1 (centres unmarked)	3.92%
CC(=O)Nc1cccc(-c2nc3ccccc3s2)c1	-13.4%
COc1cc2c3c(c1OC)C1(C=CC(=O)C=C1)CC3N(C(=O)c1ccccc1)CC2 (centres unmarked)	-18.6%
COc1ccc2nc(C)cc(N3CCC(C(N)=O)CC3)c2c1	-33.7%
Cc1ccc(C(=O)c2ccccc2C(=O)OCC(=O)NC(C)(C)C)cc1	-0.829%
COc1ccc(S(=O)(=O)N(CC(=O)Nc2ccc3c(c2)OCO3)c2ccccc2OC)cc1	18.5%

— PMC4336329 (PLoS ONE, 2015)
